In the library only some 12% were active in any assay of this set; here they are far more common.
G9a block – G9a (human) methyltransferase inhibition. Q96KQ7. G9a H3K9 monomethylation, AlphaScreen, 2 h. Potency, µM (titrated, usually from 102 µM), usual class: inhibitors. actives 8.8% (n = 350,000); further: nearly all actives have a fitted effect of over 75% in size
Target sequence (Q96KQ7 913-1193 limits assumed): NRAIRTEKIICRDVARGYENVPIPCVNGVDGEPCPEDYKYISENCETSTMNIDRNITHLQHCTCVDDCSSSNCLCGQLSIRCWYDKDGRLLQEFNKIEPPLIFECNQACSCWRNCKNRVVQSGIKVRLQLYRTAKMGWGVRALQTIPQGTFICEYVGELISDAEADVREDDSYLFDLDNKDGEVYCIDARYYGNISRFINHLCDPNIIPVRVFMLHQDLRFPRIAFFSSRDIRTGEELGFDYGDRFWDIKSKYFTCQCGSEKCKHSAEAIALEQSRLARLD
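Methyltransferase reactions run at room temperature for 2 h (20 nM enzyme, 500 nM biotin-H3K9 peptide, 20 uM SAM) after a 15 min compound preincubation; product detected by AlphaScreen beads and anti-H3K9me1 antibody.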
BAZ2B inh – BAZ2B (human) inhibition; Q9UIF8; AlphaScreen BAZ2B-H3K14Ac peptide displacement; Potency, µM (doses to about 114 µM), actives largely listed as inhibitors; actives 4.4% (n = 360,000); further: nearly all actives have a fitted effect of over 60% in size
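In this displacement format the biotinylated H3(5-23) peptide acetylated at Lys14 serves as ligand at 50 nM, with BAZ2B at 50 nM in PBS pH 7.4 containing 0.01% Tween-20. Donor and acceptor beads are 10 ug/mL final.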
PLK1 PBD inh – inhibitors of human PLK1 polo-box domain binding; AID 720504; Potency, µM, most hits filed as inhibitors; actives 2.8% (n = 360,000); Plk1 PBD binding of FITC phosphopeptide, fluorescence polarization; further: series mostly up to about 57 µM; nearly all actives have a fitted effect of over 65% in size
HP1b chromo inh – blocks HP1-beta chromodomain binding to methylated histone tails | P83916 | AlphaScreen HP1-beta / biotin-H3K9me3 peptide binding | Potency, µM (series often up to 114 µM), hits mostly inhibitors | actives 0.56% (n = 390,000) | AID 540317; further: nearly all actives have a fitted effect of over 70% in size
Target sequence (P83916 whole entry, looked up): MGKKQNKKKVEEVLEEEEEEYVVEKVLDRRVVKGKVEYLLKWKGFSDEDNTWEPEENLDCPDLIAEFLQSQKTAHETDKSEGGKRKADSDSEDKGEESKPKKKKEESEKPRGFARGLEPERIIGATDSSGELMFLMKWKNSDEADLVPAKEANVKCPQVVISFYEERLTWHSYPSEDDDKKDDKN
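Compound inhibition of the preformed complex between 50 nM HP1-beta and 50 nM biotinylated H3K9me3 peptide was read by AlphaScreen. Buffer was PBS pH 7.4 with 0.01% Tween-20. Incubations ran 30 min at room temperature, with 10 ug/mL donor/acceptor beads.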
PI5P4Ka inh – inhibitors of human PI5P4K alpha; max response, %; PI5P4Kalpha enzyme, ADP-Glo luminescence, 60 min; active compounds read low; actives 1.2% (n = 330,000); active means max response of -50% or lower; inconclusive means between -30% and -50%; inactive means -30% or higher; further: value at the top dose of about 77 µM
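ADP-Glo luminescence end-point after a 60 min room-temperature kinase reaction. PI5P4Kalpha and substrate in HEPES pH 7.4 buffer with EGTA, 0.1% CHAPS and 5% DMSO; ATP at 5 microM final.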
JMJD2A Tudor – blocks the human JMJD2A Tudor domain. AID 504339. Potency, µM (doses to about 114 µM), usual class: inhibitors. actives 4.4% (n = 390,000). AlphaScreen JMJD2A-Tudor / H3K4me3 peptide binding. O75164; further: nearly all actives have a fitted effect of over 50% in size
Large screens that a line does not name were inactive; ! = not active in a repeat. Unless noted, the call rests on the fitted dose curve; in most records, active means well fitted curve in the direction sought with a large enough effect; inconclusive means small, poorly fitted or top-dose-only effect, or another doubt; inactive means no such curve, though single readings can be large; an effect the other way counts as inactive or inconclusive.

Cc1ccc(CSC2=Nc3sccc3C3=NC(=O)CN23)cc1	PI5P4Ka inh inconclusive
O=C(CSc1nnnn1-c1ccc(O)cc1)NC1CCCCC1	none
CC(=O)O[C@@]1(C)C[C@@H](O)[C@]2(O)C=CO[C@@H](O[C@@H]3O[C@H](CO)[C@@H](O)[C@H](O)[C@H]3O)[C@@H]21	none
S=c1[nH]nc(-c2cc(-c3ccco3)[nH]n2)n1-c1cccc2ccccc12	G9a block 4µM, BAZ2B inh 40µM, PLK1 PBD inh inconclusive, HP1b chromo inh inconclusive, JMJD2A Tudor 89µM (no result: PI5P4Ka inh)
CCc1ccc(/C(C)=N/NC(=O)c2ccccn2)cc1	none
CN1CCN(CC(O)c2ccccc2)CC1 (stereo not given)	none (no result: PLK1 PBD inh, HP1b chromo inh, PI5P4Ka inh, JMJD2A Tudor)
C=CCNc1nc2c3ccccc3n(C(C)=O)c2s1	G9a block 31.6µM, BAZ2B inh inconclusive, PLK1 PBD inh 26.7µM, JMJD2A Tudor inconclusive
O=C(N/N=C/c1cccc([N+](=O)[O-])c1)c1cc[n+](CCO)cc1	BAZ2B inh 50µM
Cc1ccc(NC2CCCN(C(=O)c3cccc(-c4ncc[nH]4)c3)C2)cc1C (stereo not given)	G9a block inconclusive, BAZ2B inh inconclusive, JMJD2A Tudor inconclusive
COc1cc2c(cc1OC)C(c1ccc(-c3ccccc3Cl)o1)=NCC2	G9a block 7.08µM, BAZ2B inh 28.2µM, HP1b chromo inh inconclusive, JMJD2A Tudor inconclusive (no result: PI5P4Ka inh)
COc1ccc(C2Nc3ccccc3C(=O)N2CC(C)(C)C)cc1COc1ccc(NC(C)=O)cc1 (stereo not given)	JMJD2A Tudor 56µM (no result: G9a block, BAZ2B inh, PLK1 PBD inh, HP1b chromo inh, PI5P4Ka inh)
C/C(=N/NC(=O)CNc1ccc(C)cc1)c1ccc(Cl)cc1	G9a block 45µM, BAZ2B inh inconclusive, JMJD2A Tudor inconclusive (no result: PI5P4Ka inh)
Cc1cc(C)cc(Cn2c3ccc(NC(=O)NCc4ccc(F)cc4)cc3c(=O)n2C)c1	none (no result: G9a block, BAZ2B inh, HP1b chromo inh, JMJD2A Tudor)
OC[C@@H]1CN(Cc2ccc3c(c2)OCO3)C[C@H](n2cnc3c(NC4CC4)ncnc32)O1	none (no result: G9a block, BAZ2B inh, HP1b chromo inh, JMJD2A Tudor)
COc1ccc(NC(=O)Cn2c(=O)n(CCC(=O)NCc3ccccc3OC)c(=O)c3ccccc32)cc1Cl	none (no result: PLK1 PBD inh, PI5P4Ka inh)
Cc1ccc(CN2CCN(/N=C/c3sccc3C)CC2)c(C)c1	G9a block 45µM, BAZ2B inh 28µM, HP1b chromo inh inconclusive, JMJD2A Tudor 22µM
COc1ccc(CN2C(=O)Cc3c2nc(N)c2c(N)nc(N4CCCCC4)c(C#N)c32)cc1	G9a block inconclusive (no result: PLK1 PBD inh, HP1b chromo inh, PI5P4Ka inh, JMJD2A Tudor)
Cc1cc2c(=O)n(C)c(SCC(=O)Nc3cccc(O)c3)nc2s1	G9a block inconclusive, PLK1 PBD inh inconclusive
CCOc1ccc(C(=O)CSc2nnc(C3CC3)n2C)cc1	G9a block inconclusive
CS(=O)(=O)N1CC(C(=O)NN)Oc2ccc(Cl)cc21 (stereo not given)	none
O=C(Cc1ccc(NC2=NC3CS(=O)(=O)CC3S2)cc1)NCc1ccccc1Cl (stereo not given)	none
CCN(CC)C(=O)c1sc2c(c1C)c(=O)n(-c1ccc(C)c(C)c1)c(=O)n2Cc1cc(=O)n2c(C)cccc2n1	none (no result: PLK1 PBD inh, PI5P4Ka inh)
CC(NC(=O)OC(C)(C)C)C(=O)Oc1cc2oc(=O)cc(-c3ccccc3)c2cc1Cl (stereo not given)	PI5P4Ka inh -69.2
COc1ccc(/C=N\Nc2ccccn2)c(OC)c1	none
O=C(O)CNC(=O)CC1S/C(=N/N=C2/NC(=O)CS2)NC1=O (stereo not given)	G9a block 28µM, BAZ2B inh 20µM, PI5P4Ka inh inconclusive, JMJD2A Tudor 22µM
CCC[C@H](CN[C@@H](CNC)[C@H](C)CC)NCCc1cc(C(F)(F)F)cc(C(F)(F)F)c1	none
CCc1cccc(C)c1Nc1c(-c2ccc(N3CCOCC3)cc2)nc2ncccn12	G9a block 10µM, BAZ2B inh 28.2µM, HP1b chromo inh inconclusive, JMJD2A Tudor 39.8µM (no result: PLK1 PBD inh, PI5P4Ka inh)
Cc1ccc(CS(=O)Cc2ccc(C(=O)NCc3ccccc3Cl)o2)cc1 (stereo not given)	G9a block 79µM!
CN1CCN(C2=NC(=O)/C(=C/c3ccccc3OS(=O)(=O)c3ccccc3)S2)CC1	G9a block 45µM, PLK1 PBD inh inconclusive
N#C/C(=C/c1ccc(F)cc1)S(=O)(=O)c1ccccc1	PLK1 PBD inh inconclusive (no result: G9a block)
CCCCn1c(SCC(=O)N2CCC(C)CC2)nc2cc(S(N)(=O)=O)ccc21	G9a block 7.94µM (no result: PI5P4Ka inh)
Cc1cccc(C(=O)NC(=S)NNC(=O)COc2ccc(Cl)cc2)c1	G9a block 3.2µM, PLK1 PBD inh 27µM, HP1b chromo inh inconclusive, JMJD2A Tudor inconclusive
O=C(c1ccc(CS(=O)(=O)c2c(Cl)cccc2Cl)o1)N1CCN(c2ccccc2)CC1	BAZ2B inh inconclusive (no result: PLK1 PBD inh, PI5P4Ka inh)
COc1cc(/C=C2\SC(=S)N(Nc3ncc(C(F)(F)F)cc3Cl)C2=O)ccc1O	G9a block 40µM, BAZ2B inh 35µM, HP1b chromo inh inconclusive, JMJD2A Tudor inconclusive
COc1ccc(/C=C/C(=O)c2cc(Br)ccc2O)cc1OC	G9a block 25µM, BAZ2B inh inconclusive

From PubChem
